Sampled rows, rich in hits. Any-hit rate of the full collection: about 1.8%.
PrPC TRFRET = inhibitors of human cell surface prion protein PrPC, primary screen, cell-based, TR-FRET. TR-FRET read-out. actives 0.43% (n = 370,000). inhibition, % at 13.8 µM. Major prion protein (Homo sapiens), P04156; in the data active means inhibition above about 24%
Sa ugtP lethal = growth inhibition of ugtP-null S. aureus, primary screen, RN4220 ugtP deletion, OD600 | growth inhibition, % (test concentration not listed) | actives 0.54% (n = 330,000) | AID 1259309, 2017 | 16 h; in the data active means growth inhibition above about 68%
VHR inh abs = VHR1 phosphatase inhibitors, primary screen, biochemical, absorbance, uHTS | Dual specificity protein phosphatase 3 (Homo sapiens), P51452 | inhibition, % at 13.3 µM | actives 0.52% (n = 290,000) | recombinant VHR phosphatase, pNPP absorbance; in the data active means inhibition above about 50%
Target sequence (P51452 whole entry, looked up): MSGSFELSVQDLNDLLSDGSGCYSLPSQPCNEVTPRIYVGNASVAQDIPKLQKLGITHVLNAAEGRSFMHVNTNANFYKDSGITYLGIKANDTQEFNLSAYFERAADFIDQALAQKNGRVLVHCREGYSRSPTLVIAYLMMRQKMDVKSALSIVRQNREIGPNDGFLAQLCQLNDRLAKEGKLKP
RN4220 kill = growth inhibition of S. aureus RN4220, primary screen, OD600 | 16 h | inhibition, % (concentration not given with the values) | actives 0.33% (n = 330,000) | AID 1259311, 2017; in the data active means inhibition above about 85%
PfHsp40 yeast = rescue of yeast from PfHsp40 toxicity, primary screen, S. cerevisiae, ATP luminescence. growth rescue, % at 12.5 µM. actives 0.68% (n = 340,000). S. cerevisiae expressing PfHsp40, growth rescue; in the data active means growth rescue above about 28%, passing the limit was not always enough;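 further: yeast W303a lacking pdr1 and pdr3 grown in galactose medium; growth measured after three days at 30 °C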
Numbers stand for hits; 0 = inactive; ? = inconclusive; - = not tested or not shown.

SMILES	PrPC TRFRET	Sa ugtP lethal	VHR inh abs	RN4220 kill	PfHsp40 yeast
O=C(NCC(=O)N(c1ccccc1)C(C(=O)NC1CCCCC1)c1cccnc1)c1cccs1 (centres undefined)	0	0	52.0	0	0
CC(=O)Nc1c2c(nn1-c1ccccc1C)CS(=O)(=O)C2	0	0	56.9	0	0
Cc1nn(C)c(C(=O)Sc2cccc(Cl)c2)c1[N+](=O)[O-]	0	93	0	0	0
CCOC1OC(C(N)=O)=CC(C2CC2)C1CCCO (centres undefined)	-	0	-	0	-
N/C(=N\OC(=O)c1ccc(Cl)cc1)c1ccn[nH]1	0	0	0	0	33.5
CCOc1ccccc1C1C(C#N)=C(N)SC(N)=C1C#N	46.9	0	0	0	0
CC(=O)Nc1c2c(nn1-c1ccccc1C)CSC2	0	0	57.5	0	0
Cc1cc(C)cc(Nc2nc3ccc(C)cc3n3cnnc23)c1	0	0	-	0	0
O=S(=O)(/N=C(\Sc1ccccc1)c1ccccc1)c1ccc(Cl)cc1	0	-	0	-	0
C[C@]12C=CC(=O)C=C1CC[C@@H]1[C@@H]2CC[C@]2(C)C(=O)CC[C@@H]12	0	-	-	-	48
CCOC(=O)c1[nH]cnc1C(=O)NC(C)c1ccccc1 (centres undefined)	-	0	-	0	-
Cc1ccc(-c2nnc(-c3ccccc3)c(-c3ccccc3)n2)cc1	0	92	0	0	0
Cc1ccccc1/C=C1\SC(=S)N(/N=C/c2cc([N+](=O)[O-])ccc2O)C1=O	0	-	0	-	229
O=C(CCC(=O)Nc1ccc(Cl)cc1)NN=Cc1ccc2c(c1)OCO2	-	0	-	0	-
C=CCN(CC=C)C(=S)NC(=O)c1ccc(OC)c(Br)c1	-	0	0	0	55.6
Clc1ccc(-n2ncc3c(NCc4cccs4)ncnc32)cc1	0	0	-	0	0
Cc1nc(SCC(=O)Nc2c(C)n(C)n(-c3ccccc3)c2=O)c2cnn(-c3ccccc3)c2n1	0	0	-	0	0
COc1ccc(CN2CCN(Cc3ccco3)CC2)cc1	0	0	-	0	0
CN(C(=O)C1CCCN(c2ncnc3c2nc2n3CCCCC2)C1)c1cccc(Cl)c1 (centres undefined)	0	0	52	0	0
Nc1nc(NCc2ccco2)nc(N2CCCCCC2)c1[N+](=O)[O-]	0	98.5	0	95.0	0
Nc1c(C(=O)NCC2CCCO2)sc2nc3c(c(-c4ccco4)c12)CC/C3=C\c1ccco1 (centres undefined)	0	0	101	0	0
O=c1c(Cc2ccc(Cl)cc2)c(O)ccn1Cc1ccncc1	0	0	0	0	0
COc1ccc2cc(/C=C3\SC(=S)NC3=O)c(N3CCOCC3)nc2c1	0	90	0	89	0
COc1ccc(Br)cc1C=NNC(=O)CNC(=O)c1cccnc1	-	0	-	0	-
CCOc1ccc(C(Nc2cccnc2)c2cc(Cl)c3cccnc3c2O)cc1 (centres undefined)	0	0	0	0	91.5
SMILES	PrPC TRFRET	Sa ugtP lethal	VHR inh abs	RN4220 kill	PfHsp40 yeast
CCCC(=O)Nc1c2c(nn1-c1cccc(C)c1C)CS(=O)(=O)C2	0	0	0	0	0
COC(=O)c1cnn(-c2ccc(Cl)cc2)c1C=NNC(N)=S	-	0	-	0	-
CCC(C)Sc1ccc(C2N[C@@](Cc3ccccc3)(C(=O)OC)C3C(=O)N(CC)C(=O)C23)cc1OC (some centres undefined)	-	0	-	0	-
CC(C)CC(NC(=O)OC(C)(C)C)C(=O)NC(CO)C(O)C1CC1C(=O)NC1CC1 (centres undefined)	-	0	-	0	-
CC(C)(C)OC(=O)CC1CC=CCC(CC(=O)N(CCO)Cc2ccccc2)C(=O)NC(Cc2c[nH]c3ccccc23)COC1=O (centres undefined)	-	0	-	0	-
CCOC(=O)CNC(=O)c1cccnc1	0	0	0	0	0
CC(=O)Nc1ccc(NC(=O)CSc2ncnc3sc(C)c(C)c23)cc1	0	0	0	0	0
Cc1cc(O)c2c(c1O)C(=O)[C@]13C(=C2O)C(=O)[C@@H]2[C@@H](O)[C@H]1[C@@H]1[C@H](O)[C@H]3C(=O)C3=C(O)c4c(O)cc(C)c(O)c4C(=O)[C@]312	-	98.8	-	98.9	71.0
CC(Cc1cccs1)NC(=O)Nc1ccc(Cl)c(Cl)c1 (centres undefined)	0	0	0	0	131
C=CCNC(=S)NNc1nc2c(c(=O)[nH]1)C1(CCCCC1)Cc1ccccc1-2	0	85.4	0	0	0
COC(=O)NC1CC2C3CCC4CC(OC)CC[C@]4(C)C3CC[C@@]12C (some centres undefined)	-	0	-	0	-
CCC(=O)Nc1ccc(SC#N)cc1C	0	0	0	0	91
COc1cc(OC)cc(-c2sc3ccc(OC)cc3c2C#CC2(N)CCCCC2)c1	0	-	-	-	33.6
Cc1cccnc1Nc1nc(-c2ccccn2)cs1	0	98.7	0	98.0	76.7
O=C(O)CP(=O)(O)c1ccc(Cl)cc1	0	0	51	0	0
O=C(Cc1ccc(F)cc1)NN=Cc1ccc2c(c1)OCO2	-	0	-	0	-
CC1=Nc2ccccc2/C1=C/c1sc(=N)n(-c2nccs2)c1O	-	98	0	97	0
CCc1ccccc1NC(=O)c1cc(S(=O)(=O)N2CCc3ccccc32)cn1C	0	0	0	0	0
NC(=NOC(=O)c1ccccc1[N+](=O)[O-])c1ccccn1	-	0	-	0	-
CCOC(=O)[C@]12Cc3cc(Cl)ccc3[C@H]1N(C)C(=O)c1cc(OC)ccc12	0	-	-	-	-
COC(=O)C1=C(c2ccccc2)CC2CCC1N2C(=O)NC1CCCCC1 (centres undefined)	-	0	-	0	-
C[C@H]1COC(=O)[C@H](Cc2ccc(F)cc2)C/C=C\C[C@@H](CC(=O)N(CCO)Cc2ccccc2)C(=O)N1	0	-	-	-	55.3
Cc1nc2ccccc2c(=O)n1NC(=O)C=Cc1ccccc1	-	0	-	0	-
CC12CCC(O)CC1=CCC1C2CCC2(C)C3=NN=CC3CC12 (centres undefined)	0	0	-	0	86
COc1ccc(-c2nc3ccc(C)cn3c2NCc2ccccc2)cc1SC1CCCCC1	-	-	-	-	0
SMILES	PrPC TRFRET	Sa ugtP lethal	VHR inh abs	RN4220 kill	PfHsp40 yeast
COc1cccc(CNC(=O)c2ccc(CS(=O)(=O)Cc3ccc(C)cc3)o2)c1	0	0	0	0	0
CCCSc1ccc([C@@H]2[C@@H]3C(=O)N(C)C(=O)[C@@H]3[C@]3(C(=O)OC)CCCN23)cc1OC	-	-	-	-	63
COc1ccc(CCN2CC(C(=O)N(C)Cc3ccccc3OC)CCC2=O)cc1 (centres undefined)	0	0	53	0	0
C=CCC(Cc1ccc(F)cc1)C(=O)OCC1CCCN1C(=O)C(CC=C)CC(=O)NCCO (centres undefined)	-	0	-	0	-
N#C/C(=C\c1ccc(-c2ccccc2)o1)C(=O)Nn1cnnc1	0	0	56.7	0	0
COc1ccc([N+](=O)[O-])cc1NC(=O)C(C)OC(=O)c1ccccc1C(=O)c1ccc(Cl)cc1 (centres undefined)	0	0	0	0	72
CCOC(=O)[C@]12Cc3ccc(C)cc3[C@H]1N(C1CCCCC1)C(=O)c1ccccc12	33.0	-	-	-	-
Cc1nc(C(F)(F)F)c(C(=O)NN=C(N)c2ccccn2)s1	-	0	-	0	-
F[B-](F)(F)c1cc2cc(Br)ccc2s1	-	-	-	-	186.2
CCCC(=O)NC(c1ccc(C)cc1)c1ccc2cccnc2c1O (centres undefined)	-	-	0	-	?
CCOC(=O)[C@]12Cc3ccccc3[C@H]1N(C(C)C)C(=O)c1ccccc12	0	-	-	-	-
Cc1cccc(N(C(=O)CNC(=O)c2cccs2)C(C(=O)NC2CCCC2)c2cccnc2)c1 (centres undefined)	0	0	56.7	0	0
CCc1ccc(/C=C/C(=O)c2cc(Br)ccc(=O)c2O)cc1	0	95	0	100	?
COc1ccc(Cl)cc1N(CC(=O)Nc1ccccc1C(=O)N1CCCC1)S(C)(=O)=O	0	0	57.6	0	0
